Test results as given in PubChem BioAssay (NCATS).
Where “and” joins values, the source holds several entries; their conditions need not be identical. Equal values may be shown once. Inconclusive results are not listed. Calls of active or inactive are those of the source. The call rests on the fitted dose curve; in most records, active means well fitted inhibition curve with a large enough effect; inconclusive means small, poorly fitted or top-dose-only effect; inactive means flat fitted curve, though single readings scatter.

Assays:
PC15 = assay: qHTS profiling for inhibitors of Plasmodium falciparum proliferation (AID 504749); further: potency means the concentration at half of the fitted maximal effect; conditions: P. falciparum in erythrocytes, SYBR Green DNA, 72 h; series mostly up to 28.7 µM
Summary of the method: (§1)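 P. falciparum-infected erythrocytes (0.3% parasitemia, 2.5% hematocrit final) were exposed to compounds for 72 h at 37 C in 5% CO2, then lysed with SYBR Green buffer overnight at room temperature; parasite DNA fluorescence was normalized to artemisinin and DMSO controls.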

PC26 = assay: as above; conditions: P. falciparum in erythrocytes, SYBR Green DNA, 72 h; series mostly up to 28.7 µM
Summary of the method: as §1

PC49 = assay: as above; conditions: P. falciparum in erythrocytes, SYBR Green DNA, 72 h; series mostly up to 28.7 µM
Summary of the method: as §1

SC27B = assay: as above; conditions: P. falciparum in erythrocytes, SYBR Green DNA, 72 h; series mostly up to 28.7 µM
Summary of the method: as §1

TAB109 = assay: as above; conditions: P. falciparum in erythrocytes, SYBR Green DNA, 72 h; series mostly up to 28.7 µM
Summary of the method: as §1

TAB113 = assay: as above; conditions: P. falciparum in erythrocytes, SYBR Green DNA, 72 h; series mostly up to 28.7 µM
Summary of the method: as §1

TAB165 = assay: as above; conditions: P. falciparum in erythrocytes, SYBR Green DNA, 72 h; series mostly up to 28.7 µM
Summary of the method: as §1

CRL-7250 [1] = assay: Cytotoxic Profiling of Annotated Libraries Using Quantitative High-Throughput Screening (AID 1296008); conditions: Five cell lines viability, CellTiter-Glo ATP luminescence, 48-72 h; max response: stronger effect = lower value; on max response: on the % scale 0 is the no-effect control and ±100 the full control effect
Summary of the method: (§2)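 Compounds were pin-transferred onto cells and incubated 48 or 72 hr at 37 degree Celsius, 95% humidity. CellTiter-Glo was added, plates sat 10 min at room temperature, then ATP-coupled luminescence was imaged as the viability read-out.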

HaCat [2] = assay: as above; conditions: Five cell lines viability, CellTiter-Glo ATP luminescence, 48-72 h; max response: stronger effect = lower value
Summary of the method: as §2

KB-3-1 = assay: as above; conditions: Five cell lines viability, CellTiter-Glo ATP luminescence, 48-72 h; max response: stronger effect = lower value
Summary of the method: as §2

NIH3T3 = assay: as above; conditions: Five cell lines viability, CellTiter-Glo ATP luminescence, 48-72 h; max response: stronger effect = lower value
Summary of the method: as §2

CRL-7250 [3] = assay: qHTS assay to identify novel small-molecules to repurpose for Merkel cell carcinoma treatment (AID 1296009); conditions: MCC and control cell lines, CellTiter-Glo viability, 72 h; at 44.8 µM (top of the series) unless noted
Summary of the method: (§3)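 Cells exposed to NPC (8-point) and MIPE (11-point) compound dilutions for 72 hr at 37 degree celsius; viability read by CellTiter-Glo luminescence, normalized to no-cell and DMSO in-plate controls.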

MCC-13 = assay: as above; conditions: MCC and control cell lines, CellTiter-Glo viability, 72 h; series mostly up to 46 µM
Summary of the method: as §3

MKL-1 = assay: as above; conditions: MCC and control cell lines, CellTiter-Glo viability, 72 h; series mostly up to 46 µM
Summary of the method: as §3

MKL-2 = assay: as above; conditions: MCC and control cell lines, CellTiter-Glo viability, 72 h; series mostly up to 46 µM
Summary of the method: as §3

HEK293 = assay: Cytotoxic Profiling of Annotated Libraries Using Quantitative High-Throughput Screening (AID 1296008); conditions: Five cell lines viability, CellTiter-Glo ATP luminescence, 48-72 h; max response: stronger effect = lower value; on max response: on the % scale 0 is the no-effect control and ±100 the full control effect
Summary of the method: as §2

HACAT [4] = assay: qHTS assay to identify novel small-molecules to repurpose for Merkel cell carcinoma treatment (AID 1296009); conditions: MCC and control cell lines, CellTiter-Glo viability, 72 h; at 44.8 µM (top of the series) unless noted
Summary of the method: as §3

MCC-26 = assay: as above; conditions: MCC and control cell lines, CellTiter-Glo viability, 72 h; series mostly up to 46 µM
Summary of the method: as §3

W2 = assay: qHTS profiling for inhibitors of Plasmodium falciparum proliferation (AID 504749); further: potency means the concentration at half of the fitted maximal effect; conditions: P. falciparum in erythrocytes, SYBR Green DNA, 72 h; series mostly up to 28.7 µM
Summary of the method: as §1
Further: nearly all actives have a fitted effect of over 60% in size.

NNc1ccccc1
inactive: Potency (PC15) | Potency (PC26) | Potency (PC49) | Potency (SC27B) | Potency (TAB109) | Potency (TAB113) | Potency (TAB165) | outcome (CRL-7250 [1]) | max response (HaCat [2]) 1.05% | max response (KB-3-1) -8.39% | max response (NIH3T3) 4.99% | outcome (CRL-7250 [3]) | outcome (MCC-13) | Potency (MKL-1) | Potency (MKL-2)

CCCOC(=O)c1cncn1C(C)c1ccccc1 (stereo unspecified)
inactive: max response (CRL-7250 [1]) -1.16% | max response (HEK293) 1.16% | outcome (HaCat [2]) | max response (NIH3T3) 3.77% | outcome (HACAT [4]) | outcome (MCC-13) | Potency (MKL-1) | Potency (MKL-2)

O=c1[nH]c2ccccc2n1C1CCNCC1
inactive: outcome (CRL-7250 [1]) | max response (HEK293) -4.64% | max response (HaCat [2]) 3.09% | outcome (NIH3T3) | outcome (CRL-7250 [3]) | outcome (MCC-13) | Potency (MCC-26) | Potency (MKL-1) | Potency (MKL-2)

Clc1ccc(C(c2ccc(Cl)cc2)C(Cl)(Cl)Cl)cc1
active: Potency (W2) 6.01 µM
inactive: Potency (PC15) | Potency (PC49) | Potency (SC27B) | Potency (TAB109) | max response (CRL-7250 [1]) -9.96% | max response (HEK293) -19.8% | max response (HaCat [2]) 1.96% | max response (KB-3-1) -11.6% | max response (NIH3T3) -6.38% | outcome (MCC-13) | Potency (MCC-26) | Potency (MKL-1) | Potency (MKL-2)

CC(C)C[C@H](CN)CC(=O)O
inactive: max response (CRL-7250 [1]) -0.456% | max response (HEK293) 2.24% | max response (HaCat [2]) -0.0678% | max response (KB-3-1) -13.5% and 1.18% | max response (NIH3T3) -13.2% | outcome (MCC-13) | Potency (MKL-1) | Potency (MKL-2)

[N-]=[N+]=CC(=O)OC[C@H](N)C(=O)O
inactive: max response (CRL-7250 [1]) -7.47% | max response (HEK293) 4.4% | max response (HaCat [2]) -3.83% | max response (KB-3-1) -24.6% | max response (NIH3T3) -9.9% | outcome (MCC-13) | Potency (MKL-1) | Potency (MKL-2)

CC(C(=O)c1ccccc1)N(C)C (stereo unspecified)
inactive: max response (CRL-7250 [1]) 3.38% | max response (HEK293) -1.39% | outcome (HaCat [2]) | max response (NIH3T3) -10.7% | outcome (HACAT [4]) | outcome (MCC-13) | Potency (MCC-26) | Potency (MKL-1) | Potency (MKL-2)
